Compounds with a hit are over-represented: about 1.1% of the library has one in this group of screens.
HTR5A inv ctr: inverse agonist of human HTR5A in OPRM1-OPRD1 counter-screen; 0.083% of 340,000 active; HTR5A cell line, luminescence, inverse agonism; P47898; inhibition, % at 9.3 µM; in the data active means inhibition mostly above about 23%, no sharp cut-off; inactive means mostly below about 18%
OPRM1-OPRD1 inv: inverse agonists of human mu-delta opioid receptor heterodimerization; P35372+P41143; cell-based MOR-DOR heterodimer luminescence, inverse agonism; 0.21% of 340,000 active; inhibition, % at 9.3 µM; AID 504357; in the data active means inhibition above about 22%, passing the limit was not always enough
Target sequence (P35372 whole entry, looked up): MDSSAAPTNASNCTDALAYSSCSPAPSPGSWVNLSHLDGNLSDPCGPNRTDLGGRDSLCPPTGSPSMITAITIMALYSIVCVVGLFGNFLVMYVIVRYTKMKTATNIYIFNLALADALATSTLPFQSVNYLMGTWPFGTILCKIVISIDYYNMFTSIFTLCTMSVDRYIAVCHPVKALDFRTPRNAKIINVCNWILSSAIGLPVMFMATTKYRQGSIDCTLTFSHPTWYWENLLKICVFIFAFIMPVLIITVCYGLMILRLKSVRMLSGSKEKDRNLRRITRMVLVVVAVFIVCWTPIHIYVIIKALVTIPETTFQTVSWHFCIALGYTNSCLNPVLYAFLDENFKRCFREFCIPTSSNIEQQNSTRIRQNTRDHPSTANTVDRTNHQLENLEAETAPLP
Target sequence (P41143 whole entry, looked up): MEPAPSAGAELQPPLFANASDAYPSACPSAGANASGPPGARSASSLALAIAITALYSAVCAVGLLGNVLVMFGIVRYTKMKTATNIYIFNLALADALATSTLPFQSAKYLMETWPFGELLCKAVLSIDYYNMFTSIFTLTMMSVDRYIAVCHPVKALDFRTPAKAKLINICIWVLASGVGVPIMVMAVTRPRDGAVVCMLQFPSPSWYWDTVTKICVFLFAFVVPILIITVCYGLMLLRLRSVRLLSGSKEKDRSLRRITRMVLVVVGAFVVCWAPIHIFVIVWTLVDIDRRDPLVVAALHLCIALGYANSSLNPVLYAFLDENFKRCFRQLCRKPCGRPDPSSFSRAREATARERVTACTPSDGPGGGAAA
OPRM1-OPRD1 ag: agonists of human mu-delta opioid receptor heterodimerization | P35372+P41143 | cells, OPRM1-OPRD1 heterodimerization, luminescence | activation, % at 9.3 µM | 0.3% of 340,000 active
HTR5A ag ctr: HTR5A agonism, opioid heterodimer counter-screen; P47898; HTR5A agonist assay, luminescence, cell-based; activation, % at 9.3 µM; 0.61% of 340,000 active; in the data active means activation mostly above about 9.5%, no sharp cut-off; inactive means mostly below about 7.6%
OPRM1-D1 ag cf: confirmation of human OPRM1-OPRD1 heterodimerization agonists | shares compounds with OPRM1-OPRD1 ag | cells, MOR-DOR heterodimerization, luminescence complementation | activation, % at 9.3 µM | 45% of 830 active | AID 504904
HTR5A ag ctr2: counter-screen for OPRM1-OPRD1 agonists: human HTR5A agonism; HTR5A agonist counterscreen, cell luminescence; shares compounds with OPRM1-OPRD1 ag; AID 504905; 8% of 830 active; activation, % at 9.3 µM; in the data active means activation above about 17%
Of the large screens only hits and unclear results are named; the others gave an inactive call (follow-up assays come after a bar, where shown); ! = repeats disagree. Unless noted, no stated cut-off is given here; in the data, active means activation above about 18%; inactive means the rest.

CC(=O)OC1C2CCCC1C(N1CCCC1)CC2 (stereo not drawn)	HTR5A ag ctr 13!
CCOC(=O)C1(c2ccccc2)CCN(CCC(C#N)(c2ccccc2)c2ccccc2)CC1	OPRM1-OPRD1 ag 288 | OPRM1-D1 ag cf inactive | HTR5A ag ctr2 inactive
O=C(CCc1nnc2ccc(NCc3ccccc3Cl)nn12)N1CCC2(CC1)OCCO2	none
C=C1C(=O)O[C@@H]2C[C@@H](C)[C@@H]3C=CC(=O)[C@@]3(C)[C@@H](OC(=O)CC(=O)O[C@H]3[C@@H]4C(=C)C(=O)O[C@@H]4C[C@@H](C)[C@@H]4C=CC(=O)[C@]43C)[C@H]12	OPRM1-OPRD1 inv 46
CC1CCCC(NC(=O)CNC(=S)N2CC3CC(C2)c2cccc(=O)n2C3)C1C (stereo not drawn)	none
CC12CC[C@H]3[C@@H](CCC4(O)C[C@H](O)CCC34/C=N/NC(=O)Cc3ccccc3)C1(O)CCC2C1=CC(=O)OC1 (stereo partly drawn)	none
Cn1cc[n+](C)c1P(=S)(c1ccccc1)c1ccccc1	OPRM1-OPRD1 ag 39 | OPRM1-D1 ag cf inactive | HTR5A ag ctr2 inactive
COC(=O)C1=C(c2ccc3ccccc3c2)C[C@@H]2CC[C@H]1N2C(=O)NC1CCCCC1	none
CNc1cc(Cl)c2nonc2c1[N+](=O)[O-]	OPRM1-OPRD1 inv 33
CCOC(=O)C1(CCc2ccccc2)CCN(Cc2cccc3c2OCO3)CC1	OPRM1-OPRD1 ag 36 | OPRM1-D1 ag cf inactive | HTR5A ag ctr2 inactive
CCn1nc(-c2ccccc2)nc2c(=O)n(C)c(=O)nc1-2	OPRM1-OPRD1 ag 24
O=C1C(=O)c2ccccc2-c2ccccc21	OPRM1-OPRD1 ag 40 | OPRM1-D1 ag cf inactive | HTR5A ag ctr2 inactive
COc1ccccc1CCNC(=O)CCC(=O)N1CC2C[C@@H](C1)Cn1c2cccc1=O	none
CCN(CC)c1ccc(/C=N/c2sc3c(c2C#N)C2CCN3CC2)c(O)c1	OPRM1-OPRD1 inv 42
CC1[C@H]2Cc3ccc(O)cc3[C@]1(C)CCN2C (stereo partly drawn)	OPRM1-OPRD1 ag 44 | OPRM1-D1 ag cf 42 | HTR5A ag ctr2 inactive
Cc1ccc(C[n+]2c(-c3ccc(C)cc3)cc(-c3ccc(C)cc3)cc2-c2ccc(C)cc2)cc1	OPRM1-OPRD1 ag 68, HTR5A ag ctr 23 | OPRM1-D1 ag cf inactive | HTR5A ag ctr2 inactive
CC12CCC(O)CC1CCC1C2CCC2(C)C(C3=CC(=O)OC3)C(O)CC12O (stereo not drawn)	OPRM1-OPRD1 ag 69, HTR5A ag ctr 33
CC(=O)C1(c2ccccc2)CCN(C(=O)C2CCC(=O)N(CCc3cccc(F)c3)C2)CC1 (stereo not drawn)	none
NC(=Nc1ccccc1)NN=Cc1c[nH]c2ccccc12	HTR5A ag ctr 13
c1ccc2c(CCNC3=NCCC3)c[nH]c2c1	HTR5A ag ctr 11
CCOC(=O)C1(c2ccccc2)CCN(CCC(=O)Nc2ccc(C(=O)OC)cc2)CC1	none
Cc1ccc(-n2cc(CNC(C)Cc3cnccn3)c(-c3cccc(C)c3)n2)cc1 (stereo not drawn)	OPRM1-OPRD1 ag 42 | OPRM1-D1 ag cf inactive | HTR5A ag ctr2 inactive
CCCNC(=O)N1[C@H]2CC[C@@H]1C(C(=O)OC)=C(c1cccc(C#N)c1)C2	HTR5A ag ctr 13
COC(=O)C1=C(c2cccc(OCc3ccccc3)c2)C[C@@H]2CC[C@H]1N2C(=O)NCc1ccc([N+](=O)[O-])cc1	none
C=CCN1CC[C@]23c4c5ccc(O)c4OC2C(O)CC[C@@]3(O)[C@H]1C5 (stereo partly drawn)	none
CC(C)=CCN1CC[C@@]2(C)c3cc(O)ccc3C[C@@H]1C2C (stereo partly drawn)	OPRM1-OPRD1 ag 37 | OPRM1-D1 ag cf inactive | HTR5A ag ctr2 inactive
Cc1cc([N+](=O)[O-])c(Cl)cc1NC(=O)C(C)C	none
CC(=O)c1ccc2c(c1)C1C(Cl)C(Sc3ccccc3[N+](=O)[O-])CC1C(c1ccccc1[N+](=O)[O-])N2 (stereo not drawn)	HTR5A ag ctr 11
CC(C)=CCN1CC[C@@]2(C)c3cc(O)ccc3CC1C2C (stereo partly drawn)	none
CCOC(=O)C1(c2ccccc2)CCN(CCC(=O)Nc2cccc(Br)c2)CC1	OPRM1-OPRD1 ag 49 | OPRM1-D1 ag cf 57 | HTR5A ag ctr2 inactive
Nc1c(Cl)cc([N+](=O)[O-])cc1Cl	none
C[C@@H]1O[C@@H](O[C@H]2C[C@@H](O)[C@]3(CO)[C@@H]4C(CC[C@]3(O)C2)[C@@]2(O)CC[C@H](C3COC(=O)C3)[C@@]2(C)C[C@H]4O)[C@H](O)[C@H](O)[C@H]1O (stereo partly drawn)	OPRM1-OPRD1 ag 73 | OPRM1-D1 ag cf inactive | HTR5A ag ctr2 inactive
CC1(C)C[C@H]2C=C(C=O)[C@]3(C=O)C[C@]3(C)[C@H]2C1	HTR5A ag ctr 42
CCOC(=O)C1(CCc2ccccc2)CCN(Cc2cccc3cnccc23)CC1	none
O=C1Nc2ccc(Br)cc2C(c2ccc(Cl)cc2)=NC1O (stereo not drawn)	none
C=CCN1CC[C@@]2(C)c3cc(O)ccc3CC1[C@@H]2C	none
C[C@]12CCC3C(CC[C@H]4C[C@@H](O)CC[C@]34C)C1CC[C@@H]2OC(=O)[C@H](N)CCCCN (stereo partly drawn)	none
C[C@]12CC[C@H](O)C[C@H]1CC[C@@H]1[C@@H]2CC[C@]2(C)[C@@H](C3=CC(=O)OC3)CC[C@]12O	OPRM1-OPRD1 ag 71, HTR5A ag ctr 37
CC(=O)OC1C2CCC1C(N1CCCCC1)CC2 (stereo not drawn)	none
COC(=O)C1=C(c2cccc(C#N)c2)C[C@@H]2CC[C@H]1N2C(=O)NCCOc1ccccc1	none
COc1ccc(C2(c3cccc(O)c3OC)CCN(C(C)=O)CC2)cc1O	none
CC(=O)O[C@]1(c2ccccc2)CCN(C)[C@H]2CCCC[C@@H]21	none
CCOC(=O)C1(CCc2ccccc2)CCN(Cc2csc(C(C)=O)c2)CC1	OPRM1-OPRD1 ag 63 | OPRM1-D1 ag cf inactive | HTR5A ag ctr2 18
CCOS(C)(=O)=O	none
CCCNC(=O)N1[C@H]2CC[C@@H]1C(C(=O)OC)=C(c1ccc(OC)c(OC)c1)C2	none
C=C1C(=O)OC2CC(C)C3C=CC(=O)C3(C)C(O)C12 (stereo not drawn)	none
Cc1cc(NC(=O)COC(=O)c2c(C)nn(Cc3ccccc3)c2C)no1	HTR5A ag ctr 12
O=c1c2ccccc2nc(/C=C/c2ccccc2F)n1-c1ccccc1O	OPRM1-OPRD1 ag 29
FC(F)(F)c1ccccc1NC1=NCCCS1	none
CCC1CN(C)CCC1(OC(C)=O)c1ccccc1 (stereo not drawn)	OPRM1-OPRD1 ag 25 | OPRM1-D1 ag cf 23 | HTR5A ag ctr2 inactive
CN1CCN(C(=O)O[C@H]2c3nccnc3C(=O)N2c2ccc(Cl)cn2)CC1	none
CC1(C)CN=C(Nc2ccccc2C(F)(F)F)S1	HTR5A ag ctr 11

Compound activity: PubChem BioAssay, The Scripps Research Institute Molecular Screening Center
